# Compounds without any hit were thinned out: in the full panel of roughly 83,000, 20% have a hit.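 Step 1: grow cells in 96-well plates. Step 2: add test compound at a single concentration. Step 3: incubate 48 h. Step 4: record percent growth.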 A number with no mark means an inactive call. Active and inactive are the calls of the source. Rule for the calls: active = growth percent below 10; inactive = the rest.
# Tests used:
# Experiment in all cases: NCI-60 one-dose screen, 48 h (100 = growth as untreated, 0 = no growth, -100 = all killed)
# Settings in all cases: 10 µM unless noted
# [1] = system: SR leukemia
# [2] = system: RPMI-8226 leukemia
# [3] = system: OVCAR-8 ovarian
# [4] = system: OVCAR-5 ovarian
# [5] = system: OVCAR-4 ovarian
# [6] = system: SK-OV-3 ovarian
# [7] = system: IGROV1 ovarian
# [8] = system: OVCAR-3 ovarian
# [9] = system: HS 578T breast
# [10] = system: NCI/ADR-RES ovarian
Compound,growth [1],growth [2],growth [3],growth [4],growth [5],growth [6],growth [7],growth [8],growth [9],growth [10]
C=C1C(=O)O[C@H]2[C@H]1CC/C(COC(=O)CCCC(=O)OC/C1=C/CC[C@@]3(C)O[C@H]3[C@H]3OC(=O)C(=C)[C@@H]3CC1)=C\CC[C@@]1(C)O[C@@H]21,0.324% (active),-9.1% (active),-9.93% (active),2.2% (active),49.2%,74.5%,13.4%,-46.6% (active),47.1%,83.1%
Cc1nccc2c3ccc(OCc4cn(-c5ccc(Br)cc5)nn4)cc3n(CCCc3ccccc3)c12,-29.8% (active),8.43% (active),2.18% (active),49.6%,63.2%,90%,60.4%,104%,-6.57% (active),-36.1% (active)
O=C(NNC(=O)c1ccc([N+](=O)[O-])cc1)c1ccc([N+](=O)[O-])cc1,99.1%,95.5%,112%,102%,93.8%,96.1%,112%,104%,104%,104%
C=C1C(=O)O[C@H]2[C@H]1CC/C(C(=O)Nc1ccc(OC)c(C(N)=O)c1O)=C\CC[C@@]1(C)O[C@@H]21,22.3%,70.8%,68.2%,75.1%,67.2%,80.7%,55.5%,25.4%,77.4%,92.5%
CC(=S)Nc1ccccc1,103%,99.7%,94.5%,99.8%,95.4%,87.6%,89.8%,101%,98.7%,100%
O=c1c(-c2ccc3c(c2)OCO3)coc2c(CO)c(O)ccc12,13.4%,2.57% (active),24.3%,35.8%,41.7%,-18.3% (active),5.08% (active),-55.1% (active),6.65% (active),52%
COc1ccc(Cn2cc3c(c2-c2cc(OC)c(OC)c(OC)c2)CCc2c(CO)noc2-3)cc1,22.2%,21.7%,22.4%,56.6%,68.9%,39.9%,40.8%,5.3% (active),9.56% (active),8.59% (active)
O=C1/C(=C/c2cccc3cnccc23)Cc2cc(F)ccc21,84.6%,85.9%,96.1%,108%,77%,76.9%,85.9%,109%,109%,90.7%
COc1ccc(-c2nnc(SCC(=O)Nc3ccc(C(=O)/C=C/c4ccccc4)cc3)o2)cc1OC,88.1%,70.5%,98.8%,106%,101%,109%,103%,105%,110%,93.5%
Nc1ncnc2c1ncn2C1OC(COC(c2ccccc2)(c2ccccc2)c2ccccc2)C(O)C1O (stereo not given),89.6%,82.1%,96.7%,85.7%,95.2%,123%,107%,106%,84.1%,89.2%
CCc1c(C)c2cc(-n3c(-c4ccc(OC)cc4)csc3=N)c(O)c(C)c2oc1=O,3.54% (active),-9.39% (active),17.9%,44%,12.3%,43.8%,25.1%,9% (active),24.5%,11.4%
CCOc1ccc(NC2=C(Cl)C(=O)c3ccccc3C2=O)cc1,-6.21% (active),41.7%,62.7%,110%,91.9%,92.1%,0.21% (active),43.5%,95.4%,98.5%
COc1ccccc1S(=O)(=O)Nc1ccc2c3c(cc(-c4cnn(C5CC5)c4)nc13)C(=O)N2C,51.3%,10%,70.1%,72.6%,62.2%,55.8%,59.2%,69.8%,55.9%,59%
Cc1cc(Nc2ccc(Cl)c(Cl)c2)nc(N)n1,78%,80.9%,107%,105%,92.8%,105%,114%,98.9%,92.6%,98.3%
OCc1cn(-c2ccc(Cl)cc2)nc1-c1ccc(O)cc1,82.1%,97.3%,106%,99.9%,91.6%,105%,91.3%,108%,105%,94.7%
O=c1c2ccccc2sc2c(N3CCCC3)nc3ccccc3c12,81.5%,92.8%,93.6%,112%,95.2%,118%,85.8%,107%,89.6%,102%
Cc1cn(-c2nc3c(c(NCc4ccccc4)n2)COCC3)c2cccc(C(N)=O)c12,50.8% [0.5 µM],-15.3% [0.5 µM] (active),58.1% [0.5 µM],70.8% [0.5 µM],58.8% [0.5 µM],111% [0.5 µM],82.3% [0.5 µM],91.5% [0.5 µM],83.5% [0.5 µM],86% [0.5 µM]
Nc1ncnc2c1c(-c1ccc(Oc3ccccc3)cc1)nn2C[C@H]1SSC[C@@H]1O,-49.4% (active),46.2%,79.4%,82.1%,47.2%,1.91% (active),22%,-62.4% (active),68.3%,76.5%
CCOc1cccc(Nc2nc(N)nc3[nH]c4ccc(O)cc4c23)c1,65.7%,42.4%,77.6%,63.1%,66.3%,55.9%,16.7%,58.5%,58.5%,80.4%
COc1cc(-c2nc(N)n(CC(=O)Nc3ccc(/C(C)=N\O)cc3)n2)cc(OC)c1OC,83%,94.3%,74.3%,114%,112%,87.9%,96.8%,106%,82.1%,105%
COc1ccccc1NC(=O)COc1ccc(/C=C2/Oc3cc4occc4c(OC)c3C2=O)cc1OC,93.5%,66.7%,85.4%,111%,112%,110%,122%,105%,112%,90.8%
CN(C)c1ncc(C#Cc2c(F)cccc2F)c2ccccc12,83.8%,68.1%,93.7%,99.8%,85.3%,89.3%,48.2%,88.4%,108%,92.9%
CC(C)[C@@H]1NC(=O)[C@]2(C)CSC(=N2)c2ccnc(c2)CNC(=O)C[C@@H](/C=C/CCS)OC1=O,7.26% (active),-18.5% (active),-3.79% (active),18.2%,27.3%,-7.53% (active),0.54% (active),-6.18% (active),9.92% (active),29.8%
CCCCOc1nc2ccc(Cl)cc2cc1/C=C/C(=O)/C=C/c1ccc(OC)cc1,76.2%,8.93% (active),96.2%,122%,103%,110%,93.2%,98.2%,107%,107%
CN1C(=O)C2(SCC(C(=O)NCC(=O)OC(C)(C)C)N2C(=O)C2CCCCC2)c2ccccc21 (stereo not given),110%,90.5%,96%,104%,100%,99.8%,101%,107%,97.5%,97.7%
CN(CCNCc1ccccn1)CCNCc1ccccn1,9.92% (active),18.9%,13.5%,-1.39% (active),-17.3% (active),-23% (active),26.9%,-37.1% (active),48.9%,4.32% (active)
